Common to all, as to assay: NCI-60 one-dose screen, 48 h (100 = growth as untreated, 0 = no growth, -100 = all killed)
One experiment relates to HCT-15 colon. Conditions: 10 µM unless noted.
A further experiment has as its system HT29 colon. To be noted: 10 µM unless noted.
A further experiment concerns SNB-75 CNS. To be noted: 10 µM unless noted.
For the next experiment, the system named is SNB-19 CNS. To be noted: 10 µM unless noted.
The next experiment has as its system U251 CNS. Conditions: 10 µM unless noted.
For another experiment, the system named is PC-3 prostate. To be noted: 10 µM unless noted.
Another experiment relates to SK-MEL-5 melanoma. To be noted: 10 µM unless noted.
Another experiment has as its system UACC-62 melanoma. Conditions: 10 µM unless noted.
Another experiment relates to LOX IMVI melanoma. To be noted: 10 µM.
Another experiment relates to SK-MEL-28 melanoma. Conditions: 10 µM unless noted.
For another experiment, the system named is SK-MEL-2 melanoma. To be noted: 10 µM unless noted.
A further experiment has as its system EKVX NSCLC. To be noted: 10 µM unless noted.
The test system of a further experiment is UO-31 renal. To be noted: 10 µM unless noted.
The test system of another experiment is TK-10 renal. To be noted: 10 µM unless noted.
For the next experiment, the system named is ACHN renal. Conditions: 10 µM unless noted.
For a further experiment, the system named is CAKI-1 renal. Conditions: 10 µM unless noted.
A further experiment has as its system CCRF-CEM leukemia. Conditions: 10 µM unless noted.
The test system of a further experiment is MOLT-4 leukemia. To be noted: 10 µM unless noted.
Another experiment has as its system SN12C renal. Conditions: 10 µM unless noted.
In another experiment the test system is A498 renal. To be noted: 10 µM unless noted.

Compounds without any hit were thinned out: in the full panel of roughly 83,000, 20% have a hit.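 Activity criterion: percent growth below 10, measured after cells in 96-well plates were exposed to a single compound concentration for 48 hours.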 A number with no mark means an inactive call. Activity calls are given as the source filed them.

Turning to `CCOS(=O)(=O)c1ccc([N+](=O)[O-])cc1`, the growth in the experiment on HCT-15 colon is 110%; in the experiment with HT29 colon it was 94%; with SNB-75 CNS, 87%; in the experiment on SNB-19 CNS it was 101%; with U251 CNS it was 99.2%; in the experiment with PC-3 prostate, 97.9%. The growth was 102% in the experiment with SK-MEL-5 melanoma; 101% with UACC-62 melanoma; 97.7% in the experiment with LOX IMVI melanoma; 107% with SK-MEL-28 melanoma; 102% with SK-MEL-2 melanoma; 110% in the experiment with EKVX NSCLC. In addition, the growth in the experiment with UO-31 renal is 88.9%; in the experiment on TK-10 renal, 95%; in the experiment with ACHN renal, 103%; with CAKI-1 renal, 99%; in the experiment with CCRF-CEM leukemia it was 99.2%; with MOLT-4 leukemia it was 98.5%.

As to `CS(=O)(=O)c1ccc(/C=C\C(=O)O)cc1`, the growth is 96.1% in the experiment on HCT-15 colon; 104% in the experiment on HT29 colon; 80.2% in the experiment with SNB-75 CNS; 102% in the experiment with SNB-19 CNS; 104% in the experiment on U251 CNS; 98.1% in the experiment on PC-3 prostate. Besides, the growth in the experiment on SK-MEL-5 melanoma was 99.5%; with UACC-62 melanoma it was 111%; in the experiment with LOX IMVI melanoma, 98%; in the experiment on SK-MEL-28 melanoma it was 105%; with SK-MEL-2 melanoma, 109%; in the experiment on SN12C renal it was 103%. Further, the growth in the experiment on UO-31 renal was 83.5%; in the experiment with TK-10 renal, 101%; with ACHN renal it was 108%; in the experiment with CAKI-1 renal, 98.2%; in the experiment with A498 renal it was 48.6%; in the experiment on MOLT-4 leukemia, 111%.

Turning to `NC(=O)NCCO`, the growth in the experiment on HCT-15 colon was 109%; in the experiment on HT29 colon, 100%; in the experiment on SNB-75 CNS, 105%; in the experiment on SNB-19 CNS it was 104%; in the experiment on U251 CNS it was 92.5%; in the experiment on PC-3 prostate, 94.5%. In addition, the growth with SK-MEL-5 melanoma was 98%; in the experiment on UACC-62 melanoma it was 95.5%; with LOX IMVI melanoma, 97.7%; in the experiment on SK-MEL-28 melanoma, 113%; in the experiment with SK-MEL-2 melanoma it was 108%; in the experiment with SN12C renal, 101%. Further, the growth was 94.1% in the experiment on UO-31 renal; 96.5% with TK-10 renal; 107% with ACHN renal; 95.2% in the experiment on CAKI-1 renal; 77.1% in the experiment on A498 renal; 85% in the experiment with CCRF-CEM leukemia. In the experiment with MOLT-4 leukemia, the growth was 96.3%.

In the case of `CCOC(C=O)OCC`, the growth with HCT-15 colon was 102%; in the experiment on HT29 colon it was 99.7%; in the experiment with SNB-75 CNS, 98.5%; in the experiment with SNB-19 CNS, 106%; in the experiment on U251 CNS it was 97.4%; with PC-3 prostate, 95.1%. Further, the growth in the experiment on SK-MEL-5 melanoma was 106%; in the experiment on UACC-62 melanoma, 104%; in the experiment with LOX IMVI melanoma it was 94.1%; with SK-MEL-28 melanoma it was 116%; in the experiment on SK-MEL-2 melanoma it was 102%; in the experiment on SN12C renal, 102%. Further, the growth was 94.4% in the experiment with UO-31 renal; 93.1% in the experiment on TK-10 renal; 112% in the experiment on ACHN renal; 97.8% in the experiment with CAKI-1 renal; 93.3% with A498 renal; 99.1% in the experiment on CCRF-CEM leukemia. In addition, in the experiment with MOLT-4 leukemia, the growth was 85.2%.

Turning to `C=CCc1cc(OC)c(O)c(OC)c1`, the growth is 98.7% with HCT-15 colon; 99.7% in the experiment with HT29 colon; 90.9% with SNB-75 CNS; 109% with SNB-19 CNS; 97.2% in the experiment on U251 CNS; 95.4% with PC-3 prostate. Moreover, the growth in the experiment on SK-MEL-5 melanoma was 99.8%; in the experiment on UACC-62 melanoma it was 103%; in the experiment with LOX IMVI melanoma, 101%; with SK-MEL-28 melanoma, 108%; in the experiment on SK-MEL-2 melanoma, 102%; with EKVX NSCLC it was 101%. Moreover, the growth in the experiment with UO-31 renal is 92.5%; in the experiment on TK-10 renal it was 113%; in the experiment on ACHN renal, 102%; in the experiment with CAKI-1 renal it was 97.6%; in the experiment on CCRF-CEM leukemia it was 109%; in the experiment with MOLT-4 leukemia, 102%.

For the compound `CC(C)=CCC[C@@H](C)[C@H]1CC[C@@]2(C)C3=C(CC[C@]12C)[C@@]1(C)CC[C@H](O)C(C)(C)[C@@H]1CC3`, the growth with HCT-15 colon is 97.9%; with HT29 colon, 90.1%; with SNB-75 CNS it was 92.7%; in the experiment with SNB-19 CNS, 105%; in the experiment with U251 CNS, 99.2%; in the experiment with PC-3 prostate, 101%. Besides, the growth is 104% in the experiment with SK-MEL-5 melanoma; 101% in the experiment with UACC-62 melanoma; 103% in the experiment with LOX IMVI melanoma; 104% in the experiment on SK-MEL-28 melanoma; 118% in the experiment with SK-MEL-2 melanoma; 102% with SN12C renal. For the same compound, the growth is 111% with UO-31 renal; 112% in the experiment on TK-10 renal; 101% in the experiment with ACHN renal; 99.1% in the experiment on CAKI-1 renal; 114% with A498 renal; 99% in the experiment on MOLT-4 leukemia.

Turning to `O=S(=O)(O)c1ccc(O)c(C2CCCCC2)c1`, the growth is 96.6% in the experiment on HCT-15 colon; 98.6% in the experiment with HT29 colon; 77.2% in the experiment on SNB-75 CNS; 104% with SNB-19 CNS; 96.6% in the experiment with U251 CNS; 98.5% in the experiment with PC-3 prostate. The growth is 101% in the experiment on SK-MEL-5 melanoma; 109% in the experiment on UACC-62 melanoma; 105% with LOX IMVI melanoma; 110% in the experiment with SK-MEL-28 melanoma; 102% with SK-MEL-2 melanoma; 105% with SN12C renal. Further, the growth was 91% with UO-31 renal; 95% with TK-10 renal; 105% in the experiment on ACHN renal; 94.4% with CAKI-1 renal; 66.3% with A498 renal; 110% in the experiment with CCRF-CEM leukemia. In the experiment with MOLT-4 leukemia, the growth was 99.9%.

With `Nc1nc(N)nc(N2CCCCC2)n1`, the growth in the experiment with HCT-15 colon was 107%; in the experiment with HT29 colon, 98.2%; in the experiment with SNB-75 CNS, 118%; in the experiment on SNB-19 CNS it was 115%; in the experiment on U251 CNS, 101%; with PC-3 prostate, 99.5%. For the same compound, the growth in the experiment with SK-MEL-5 melanoma is 100%; in the experiment with UACC-62 melanoma it was 104%; with LOX IMVI melanoma, 104%; in the experiment on SK-MEL-28 melanoma, 114%; in the experiment with SK-MEL-2 melanoma, 100%; in the experiment with EKVX NSCLC it was 107%. In addition, the growth was 87.4% in the experiment with UO-31 renal; 91.6% in the experiment with TK-10 renal; 110% in the experiment with ACHN renal; 104% in the experiment with CAKI-1 renal; 89.6% in the experiment with A498 renal; 107% with MOLT-4 leukemia.

For the compound `NC(=S)N/N=C/c1ccc(OC(=O)COc2ccccc2)cn1`, the growth with HCT-15 colon was 76.8%; in the experiment on HT29 colon, 84.1%; in the experiment on SNB-75 CNS, 59.3%; in the experiment on SNB-19 CNS, 74.9%; in the experiment with U251 CNS it was 42.3%; in the experiment with PC-3 prostate, 63.9%. Besides, the growth in the experiment on SK-MEL-5 melanoma was 38.4%; in the experiment on UACC-62 melanoma it was 13.9%; in the experiment with LOX IMVI melanoma, 19.1%; in the experiment with SK-MEL-28 melanoma, 83%; with SK-MEL-2 melanoma it was 69.3%; with EKVX NSCLC it was 109%. Also, the growth in the experiment on UO-31 renal was 24.5%; in the experiment on TK-10 renal, 74.7%; with ACHN renal, 8.03% (active); in the experiment on CAKI-1 renal, 3.88% (active); with A498 renal, 70.5%; in the experiment on MOLT-4 leukemia, 22.3%.

Values taken from PubChem BioAssay (NCI).
